Most compounds without a hit are left out; they make up all but 3.1% or so of the library.
TrxR1 substrate: qHTS Assay for Substrates of Mammalian Selenoprotein Thioredoxin Reductase 1 (TrxR1): qHTS | Potency, µM (highest dose often 114 µM) | purified TrxR1 substrate turnover, NADPH consumption readout | 0.01% of 390,000 active | Thioredoxin reductase 1, cytoplasmic (Rattus norvegicus), O89049 | AID 588456, 2011; note: nearly all actives have a fitted effect of over 50% in size
Target sequence (O89049 whole entry, looked up): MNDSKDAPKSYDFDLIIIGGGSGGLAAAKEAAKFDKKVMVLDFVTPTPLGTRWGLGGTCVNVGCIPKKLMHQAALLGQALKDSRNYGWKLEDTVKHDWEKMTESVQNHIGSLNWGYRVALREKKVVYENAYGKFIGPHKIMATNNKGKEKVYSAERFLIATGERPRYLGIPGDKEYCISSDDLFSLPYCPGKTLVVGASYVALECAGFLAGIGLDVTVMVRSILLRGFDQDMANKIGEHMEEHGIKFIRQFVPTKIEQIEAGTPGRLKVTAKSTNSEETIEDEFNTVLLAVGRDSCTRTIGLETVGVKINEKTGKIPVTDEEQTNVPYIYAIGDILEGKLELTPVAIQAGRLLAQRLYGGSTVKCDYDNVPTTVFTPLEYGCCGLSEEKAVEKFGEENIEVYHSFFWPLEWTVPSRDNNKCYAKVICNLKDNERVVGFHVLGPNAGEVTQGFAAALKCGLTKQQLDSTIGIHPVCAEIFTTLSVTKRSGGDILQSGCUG
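Rat TrxR1, dispensed at 90 nM, was prereduced with 400 uM NADPH (final) for 5 min at ~22 deg C, then incubated with compound 15 min before 400 uM selenite. A first-read NADPH fluorescence drop versus no-compound background flagged substrates.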
IDH1 R132H inh: qHTS for Inhibitors of mutant isocitrate dehydrogenase 1 (IDH1): qHTS; Isocitrate dehydrogenase [NADP] cytoplasmic (Homo sapiens), O75874; IDH1-R132H enzyme, NADPH consumption, diaphorase/resazurin fluorescence; Potency, µM (top dose mostly 76.6 µM), usual class: inhibitors; 0.093% of 390,000 active; AID 602179, 2012; note: nearly all actives have a fitted effect of over 65% in size
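IDH1-R132H (0.5 ug/mL dispensed) in pH 7.5 Tris buffer was preincubated 30 min with compound, then given a substrate mix of 0.016 mM NADPH and 2 mM alpha-KG for 80 min at room temperature; remaining NADPH was read by diaphorase/resazurin fluorescence.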
A549 tox: Nrf2 qHTS screen for inhibitors: counterscreen for cytotoxicity | A549 ARE-Fluc cells, CellTiter-Fluor viability, 18-24 h | Potency, µM (doses to about 46 µM), most hits filed as inhibitors | 0.16% of 390,000 active
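A549 ARE_Fluc cells in 5% FBS OPTI-MEM were exposed to compounds in concentration-response for 18-24 h at 37 deg C. Viability was read by CellTiter-Fluor fluorescence (Ex 405/Em 525) after 30 min, before the luciferase read.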
TrxR1 inh: qHTS Assay for Inhibitors of Mammalian Selenoprotein Thioredoxin Reductase 1 (TrxR1): qHTS; AID 588453, 2011; recombinant rTrxR1, NADPH fluorescence consumption, selenite substrate; Potency, µM (series often up to 114 µM), hits mostly inhibitors; 1% of 390,000 active; Thioredoxin reductase 1, cytoplasmic (Rattus norvegicus), O89049; note: nearly all actives have a fitted effect of over 65% in size
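Rat TrxR1 (90 nM in the dispensed reagent) was pre-reduced with 400 uM NADPH for 5 min at room temperature, then incubated with compound for 15 min. After 400 uM selenite was added, NADPH fluorescence (Ex 340/Em 450 nm) was followed for 8 min.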
Mito fusion act: qHTS Assay for Small Molecule Inhibitors of Mitochondrial Division or Activators of Mitochondrial Fusion | S. cerevisiae fusion-defective mutant growth rescue, CellTiterGlo 48 h | 0.23% of 320,000 active | Potency, µM (series often up to 46.1 µM), actives largely listed as activators; note: nearly all actives have a fitted effect of over 45% in size
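S. cerevisiae fusion-defective temperature-sensitive mutants (e.g. fzo1-1, mgm1-5) grown 48 h at 37C in YPEG (ethanol/glycerol non-fermentable) medium with 23 nl compound per well; growth rescue read as CellTiterGlo luminescence.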
Nrf2 inh: Nrf2 qHTS screen for inhibitors. 2.1% of 360,000 active. Potency, µM (highest dose often 46 µM), actives largely listed as inhibitors. AID 504444, 2011. A549 ARE-Fluc reporter, luciferase luminescence, 18-24 h; note: nearly all actives have a fitted effect of over 60% in size
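Reporter: ARE-Fluc in A549. Exposure: 18-24 h, 37 °C, 5% CO2, 5% FBS OPTI-MEM. Readouts: fluorescent cytotoxicity (CellTiter-Fluor), then luminescent Nrf2 signal after BugLite.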
Of the large screens only hits and unclear results are named; the others gave an inactive call. Calls come from the whole dose curve; as a rule, active = well fitted curve in the direction sought with a large enough effect; inconclusive = small, poorly fitted or top-dose-only effect, or another doubt; inactive = no such curve, though single readings can be large; an effect the other way counts as inactive or inconclusive.

COc1ccc(OC)c(C(Cc2ccnc3ccccc23)Cc2ccnc3ccccc23)c1	none (no result: IDH1 R132H inh, A549 tox, Mito fusion act, Nrf2 inh)
CCOc1ccc(S(N)(=O)=O)cc1-c1nc2c(C(C)(C)C)nn(C)c2c(=O)[nH]1	Nrf2 inh inconclusive
CSc1nc(-c2ccco2)nn1C(=O)c1ccccc1	TrxR1 inh 20µM
O=C(CCCOc1ccccc1)N1CCN(C(=O)c2ccco2)CC1	A549 tox inconclusive
O=C(CSc1nnc(-c2cccc(Cl)c2)o1)N1CCc2ccccc21	none (no result: Mito fusion act)
COC(=O)c1c(NC(NC(C)=O)C(Cl)(Cl)Cl)sc2c1CCCC2 (centres undefined)	Nrf2 inh 21µM
O=C(Nc1ccc(F)cc1)c1cccnc1NCCc1ccccc1	Mito fusion act 18µM, Nrf2 inh inconclusive
O=C(c1nn(Cc2ccccc2)c(=O)c2ccccc12)N1CCc2ccccc2C1	A549 tox inconclusive, Nrf2 inh 23µM
Cc1ccc(C(=O)CCS(=O)(=O)c2ccc(Cl)cc2)cc1	TrxR1 inh 0.562µM
Cn1c(=O)c2cc(C(=O)NC3CCCCCC3)sc2c2ccccc21	A549 tox inconclusive, Nrf2 inh 18µM (no result: Mito fusion act)
Cc1ccc(NC(=O)COC(=O)c2c(-c3ccccc3)noc2C)cc1	Nrf2 inh inconclusive
COc1cccc(C2c3c(ncn(-c4ccc(F)cc4)c3=N)Oc3ccc4ccccc4c32)c1 (centres undefined)	Nrf2 inh inconclusive (no result: TrxR1 substrate, IDH1 R132H inh, TrxR1 inh, Mito fusion act)
c1ccc(OCc2nn3c(-c4ccco4)nnc3s2)cc1	TrxR1 inh 56.2µM, Nrf2 inh inconclusive
Nc1ccc(OC(=O)Nc2ccc(O)cc2)cc1	Nrf2 inh 21µM
O=S(=O)(CCSc1ccccn1)c1nc2ccccc2s1	TrxR1 inh 14.1µM
O=S(=O)(c1ccc2c(c1)OCCO2)N1CCN(S(=O)(=O)c2cc(F)c(Br)cc2F)CC1	none (no result: TrxR1 substrate, IDH1 R132H inh, TrxR1 inh, Mito fusion act)
Cc1ccccc1NC(=O)CSc1cn(CC(=O)N2CCCC2)c2ccccc12	none (no result: Mito fusion act, Nrf2 inh)
COc1ccccc1NS(=O)(=O)c1cccc(NC(=O)Nc2ccccc2)c1	Nrf2 inh 2.6µM
Cn1c(=O)c2c(nc(N3CCCCCC3)n2Cc2cccc3ccccc23)n(C)c1=O	IDH1 R132H inh inconclusive, A549 tox 23.1µM, Nrf2 inh inconclusive
COc1ccc(CN(CCCN)c2ccc(Br)cn2)cc1	Nrf2 inh inconclusive (no result: IDH1 R132H inh, Mito fusion act)
CCCCCCNc1ccc(/C=C/c2ccnc3ccccc23)cc1	none (no result: IDH1 R132H inh, A549 tox, Mito fusion act, Nrf2 inh)
Fc1ccc(-c2csc3[n+]2CCS3)cc1	Nrf2 inh 16µM
COc1ccc(N(CC(=O)Nc2cc(C)ccc2OC)S(=O)(=O)c2c(C)noc2C)cc1	A549 tox inconclusive, Nrf2 inh 8.2µM
CN(Cc1nccs1)c1ncnc2ccc(-c3ccc4c(c3)OCO4)cc12	none (no result: TrxR1 substrate, IDH1 R132H inh, TrxR1 inh, Mito fusion act)
CCc1ccc(Sc2cc(C(=O)NCc3cccc(OC)c3)c3ccccc3n2)cc1	none (no result: Mito fusion act, Nrf2 inh)
Cc1ccc(N2C(=O)C3C4C=CC(CNC(=S)Nc5cccc(Cl)c5)(O4)C3C2=O)cc1 (centres undefined)	TrxR1 inh 7.9µM
CCCCn1c(Cl)nc2c1c(=O)n(C)c(=O)n2C	none
CC(C)Oc1cccc(C(=O)Nc2ccc3oc(-c4cccc(Cl)c4)nc3c2)c1	Nrf2 inh inconclusive (no result: Mito fusion act)
CC(C)(C)NC(=O)NC(=O)CN1CCN(c2ccc(O)cc2)CC1	Nrf2 inh 20.6µM
N#C/C(=C/c1ccc(-c2ccc(S(N)(=O)=O)cc2)o1)c1nc2ccccc2s1	TrxR1 inh 89µM, Nrf2 inh inconclusive
CC/C=C1/N=C2C(=O)N(C)C(=O)N=C2N(C)N1	Nrf2 inh inconclusive (no result: IDH1 R132H inh, Mito fusion act)
O=C(/C=C/c1ccccc1)c1cc(Br)ccc(=O)c1O	A549 tox inconclusive, TrxR1 inh inconclusive, Nrf2 inh 18µM
Cc1c([N+](=O)[O-])cc(N2C(=O)C=CC2=O)cc1[N+](=O)[O-]	TrxR1 inh 3.16µM, Nrf2 inh inconclusive (no result: Mito fusion act)

Compound activity as filed in PubChem BioAssay.
